Results reported in PubChem BioAssay (NCI).
The panel holds about 83,000 compounds, 20% with a hit somewhere; the sample as a whole holds those more often.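 Method: cells in 96-well plates; compound added at one concentration; 48 h incubation; percent growth measured; values under 10 scored active.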 A number with no mark means an inactive call. The source made the active and inactive calls.

Columns and labels:
Experiment in all cases: NCI-60 one-dose screen, 48 h (100 = growth as untreated, 0 = no growth, -100 = all killed)
Conditions in all cases: 10 µM unless noted
[1] = test system: NCI-H23 lung
[2] = test system: NCI-H226 lung
[3] = test system: NCI-H322M lung
[4] = test system: HOP-62 NSCLC
[5] = test system: NCI-H460 lung
[6] = test system: HOP-92 NSCLC
[7] = test system: NCI-H522 lung
[8] = test system: A549/ATCC NSCLC
[9] = test system: 786-0 renal
[10] = test system: COLO 205 colon
[11] = test system: DU-145 prostate
[12] = test system: K-562 leukemia
[13] = test system: MALME-3M melanoma
[14] = test system: MDA-MB-231 breast
[15] = test system: RXF 393 renal
[16] = test system: SF-268 CNS
[17] = test system: SF-295 CNS
[18] = test system: SF-539 CNS
[19] = test system: UACC-257 melanoma
[20] = test system: M14 melanoma

## Cc1cc(C)c2c(n1)sc1c(Nc3ccc(OCc4ccccc4)cc3)ncnc12
[1]
  growth: 101%
[2]
  growth: 96.2%
[3]
  growth: 92.8%
[4]
  growth: 101%
[5]
  growth: 98.8%
[6]
  growth: 88.2%
[7]
  growth: 90.1%
[8]
  growth: 101%
[9]
  growth: 97.8%
[10]
  growth: 111%
[11]
  growth: 104%
[12]
  growth: 95.2%
[13]
  growth: 88.6%
[14]
  growth: 109%
[15]
  growth: 104%
[16]
  growth: 101%
[17]
  growth: 101%
[18]
  growth: 107%
[19]
  growth: 106%
[20]
  growth: 108%

## CCCc1n(Cc2ccc3ccccc3n2)cc[n+]1Cc1ccc2ccccc2n1
[1]
  growth: 13%
[2]
  growth: 38%
[3]
  growth: 72.1%
[4]
  growth: 51.7%
[5]
  growth: 34.2%
[6]
  growth: 16%
[7]
  growth: 22.8%
[8]
  growth: 62.8%
[9]
  growth: 85.3%
[10]
  growth: -43% (active)
[11]
  growth: 51.2%
[12]
  growth: 12.8%
[13]
  growth: 12.5%
[14]
  growth: 17.8%
[15]
  growth: 48.7%
[16]
  growth: 27.8%
[17]
  growth: 59.9%
[18]
  growth: 31.2%
[19]
  growth: -11.5% (active)
[20]
  growth: 37.2%

## CCSc1ccc([C@@H]2[C@@H](N)C(=O)N2c2cc(OC)c(OC)c(OC)c2)cc1
[1]
  growth: 35.9%
[2]
  growth: 59.4%
[3]
  growth: 45.7%
[4]
  growth: 41.8%
[5]
  growth: 12.2%
[6]
  growth: 113%
[7]
  growth: 18.7%
[8]
  growth: 30.5%
[9]
  growth: 31.7%
[10]
  growth: -5.46% (active)
[11]
  growth: 23.7%
[12]
  growth: 7.64% (active)
[13]
  growth: 63.8%
[14]
  growth: 41%
[15]
  growth: -17% (active)
[16]
  growth: 54.6%
[17]
  growth: 10.2%
[18]
  growth: -22.6% (active)
[19]
  growth: 67.7%
[20]
  growth: -15.5% (active)

## Cc1ccc2nc(CN(CCN(Cc3nc4ccc(C)cc4[nH]3)Cc3nc4ccc(C)cc4[nH]3)Cc3nc4ccc(C)cc4[nH]3)[nH]c2c1
[1]
  growth: -57.3% (active)
[2]
  growth: -97.1% (active)
[3]
  growth: -95.7% (active)
[4]
  growth: -93.3% (active)
[5]
  growth: -94.8% (active)
[6]
  growth: -80.7% (active)
[7]
  growth: -86.4% (active)
[8]
  growth: -89.1% (active)
[9]
  growth: -97.3% (active)
[10]
  growth: -93.4% (active)
[11]
  growth: -99.6% (active)
[12]
  growth: -25.7% (active)
[13]
  growth: -70.4% (active)
[14]
  growth: -81.7% (active)
[15]
  growth: -92.5% (active)
[16]
  growth: -85% (active)
[17]
  growth: -86.8% (active)
[18]
  growth: -99.7% (active)
[19]
  growth: -91.8% (active)
[20]
  growth: -79.4% (active)

## N#Cc1nc(-c2cccc(Br)c2)cc(-c2ccc(Nc3nc(N4CCCCC4)nc(N4CCCCC4)n3)cc2)c1N
[1]
  growth: 13%
[2]
  growth: -73.7% (active)
[3]
  growth: 63.1%
[4]
  growth: 18.5%
[5]
  growth: -21.8% (active)
[6]
  growth: -69.4% (active)
[7]
  growth: -64.6% (active)
[8]
  growth: 21.9%
[9]
  growth: 6.82% (active)
[10]
  growth: -57.7% (active)
[11]
  growth: -39% (active)
[12]
  growth: 4.51% (active)
[13]
  growth: -80.9% (active)
[14]
  growth: -67.4% (active)
[15]
  growth: -70.9% (active)
[16]
  growth: 5.03% (active)
[17]
  growth: 82.8%
[18]
  growth: -75.9% (active)
[19]
  growth: -35.8% (active)
[20]
  growth: 2.1% (active)

## COc1ccc(OC)c(Nc2nc(-c3c(C)nc4sccn34)cs2)c1
[1]
  growth: 69.7%
[2]
  growth: 65.7%
[3]
  growth: 93.7%
[4]
  growth: 75.7%
[5]
  growth: 62.4%
[6]
  growth: 97.6%
[7]
  growth: 78.6%
[8]
  growth: 74.6%
[9]
  growth: 101%
[10]
  growth: 100%
[11]
  growth: 81.7%
[12]
  growth: 27.8%
[13]
  growth: 88.9%
[14]
  growth: 71.1%
[15]
  growth: 83.5%
[16]
  growth: 102%
[17]
  growth: 52.8%
[18]
  growth: 75.7%
[19]
  growth: 81%
[20]
  growth: 78.6%

## CC[C@H](Nc1nc(N)nc(N)c1Cl)c1nc2cccc(NCc3ccc(C(=O)NO)cc3)c2c(=O)n1-c1ccccc1
[1]
  growth: -71.6% (active)
[2]
  growth: 4.53% (active)
[3]
  growth: 35.8%
[4]
  growth: 11.6%
[5]
  growth: 1.8% (active)
[6]
  growth: -15.7% (active)
[7]
  growth: -13.5% (active)
[8]
  growth: -4.67% (active)
[9]
  growth: 3.36% (active)
[10]
  growth: -20.1% (active)
[11]
  growth: -0.88% (active)
[12]
  growth: 3.11% (active)
[13]
  growth: 20.2%
[14]
  growth: -10.8% (active)
[15]
  growth: -52.5% (active)
[16]
  growth: 4.81% (active)
[17]
  growth: 13.2%
[18]
  growth: -74.2% (active)
[19]
  growth: -0.0784% (active)
[20]
  growth: -13% (active)
